# Laboratory results published in PubChem BioAssay (NCATS).
# Results filed as inconclusive are left out. A call without a number means that no potency is given here. Calls of active or inactive are those of the source. Unless noted, calls follow the shape of the dose curve; as a rule, active = well fitted curve in the direction sought with a large enough effect; inconclusive = small, poorly fitted or top-dose-only effect, or another doubt; inactive = no such curve, though single readings can be large; an effect the other way counts as inactive or inconclusive.
# Key:
# [1] = target: ATP-dependent 6-phosphofructokinase (Trypanosoma brucei brucei) (UniProt O15648); assay: qHTS Assay to Find Inhibitors of T. brucei phosphofructokinase: hit validation (AID 492961);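 also: luminescence reports ADP formed as PFK phosphorylates fructose-6-phosphate with ATP; series mostly up to about 51 µM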
# In short: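 Inhibition of parasite PFK is measured as reduced ADP formation, quantified via luciferase after ATP depletion. Assay used 0.1 mM ATP, 0.5 mM F6P, 1.25 nM enzyme, 45 min incubation.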
# [2] = target: Tumor susceptibility gene 101 protein (Homo sapiens) (UniProt Q99816); assay: qHTS Validation Assay for Iinhibitors of HIV-1 Budding by Blocking the Interaction of PTAP/TSG101 (AID 485342; calls by dose curve)
# In short: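 Binding of a FITC-tagged PTAP-motif peptide (50 nM) to the Tsg101 binding domain (10 uM) is monitored by fluorescence polarization. Compounds are pin-delivered before peptide addition, and incubation runs 20 min at room temperature.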
# [3] = qHTS Validation Assay to Find Inhibitors of Chronic Active B-Cell Receptor Signaling (AID 485345; active = well fitted curve in the direction sought with a large enough effect in the main read-out, with a control signal flat, not every such curve was filed as active)
# In short: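 TMD8 ABC-DLBCL cells stably carrying doxycycline-inducible IkappaBalpha–green luciferase fusion plus unfused red luciferase; compounds 46 uM to 3 nM, 4 h at 37C with doxycycline. Corrected green/red luminescence ratio normalized to 10 uM MG-132 and basal cell wells; curves fitted.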
# [4] = target: Beta-2 adrenergic receptor (Homo sapiens) (UniProt P07550); assay: qHTS validation assay of beta-arrestin-biased ligands of beta2-adrenergic receptor (AID 485366)
# Sequence of Beta-2 adrenergic receptor (Homo sapiens) (P07550 whole entry, looked up): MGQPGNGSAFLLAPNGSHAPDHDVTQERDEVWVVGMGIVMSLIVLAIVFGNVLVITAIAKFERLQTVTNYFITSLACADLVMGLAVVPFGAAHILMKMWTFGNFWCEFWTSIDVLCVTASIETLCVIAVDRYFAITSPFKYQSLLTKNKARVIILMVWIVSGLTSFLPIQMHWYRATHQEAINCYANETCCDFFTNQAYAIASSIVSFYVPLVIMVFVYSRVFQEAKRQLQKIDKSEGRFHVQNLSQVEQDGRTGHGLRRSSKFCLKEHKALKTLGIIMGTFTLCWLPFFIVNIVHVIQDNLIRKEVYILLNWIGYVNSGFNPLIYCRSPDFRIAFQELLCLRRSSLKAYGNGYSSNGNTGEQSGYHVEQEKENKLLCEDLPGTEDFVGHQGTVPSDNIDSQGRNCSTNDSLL
# In short: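 Luminescence from a tTA-responsive luciferase, induced when recombinant beta-arrestin is recruited to recombinant beta2-AR, served as the agonism signal. Cells were exposed to compound for 18 hr at 37 degrees C; titrations spanned up to 46 microM.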
# [5] = Quantitative high throughput screen for delayed death inhibitors of the malarial parasite plastid, 96 hour incubation (AID 488745); also: series mostly up to about 29 µM; nearly all actives have a fitted effect of over 70% in size
# In short: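 Luciferase-expressing P. falciparum in erythrocytes (2% hematocrit, 0.1% parasitemia) incubated with compound for 96 h at 37 C, 5% CO2, in RPMI 1640 with 0.5% Albumax. Growth inhibition read as decreased luminescence.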
# [6] = Quantitative high throughput screen for delayed death inhibitors of the malarial parasite plastid, 48 hour incubation (AID 488752); also: nearly all actives have a fitted effect of over 65% in size
# In short: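 Erythrocytes infected with firefly luciferase-expressing P. falciparum (2% hematocrit, 0.1% parasitemia) cultured with compound for 48 h at 37 C, 5% CO2, in RPMI 1640/0.5% Albumax. Growth inhibition read as loss of luminescence.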
# [7] = target: Thioredoxin reductase 1, cytoplasmic (Rattus norvegicus) (UniProt O89049); assay: qHTS Assay for Substrates of Mammalian Selenoprotein Thioredoxin Reductase 1 (TrxR1) (AID 488772);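 also: NADPH fluorescence in the first read after selenite addition and not the 8 min delta; series mostly up to about 57 µM; a drop in NADPH fluorescence below the no-compound background marks a TrxR1 substrate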
# Sequence of Thioredoxin reductase 1, cytoplasmic (Rattus norvegicus) (O89049 whole entry, looked up): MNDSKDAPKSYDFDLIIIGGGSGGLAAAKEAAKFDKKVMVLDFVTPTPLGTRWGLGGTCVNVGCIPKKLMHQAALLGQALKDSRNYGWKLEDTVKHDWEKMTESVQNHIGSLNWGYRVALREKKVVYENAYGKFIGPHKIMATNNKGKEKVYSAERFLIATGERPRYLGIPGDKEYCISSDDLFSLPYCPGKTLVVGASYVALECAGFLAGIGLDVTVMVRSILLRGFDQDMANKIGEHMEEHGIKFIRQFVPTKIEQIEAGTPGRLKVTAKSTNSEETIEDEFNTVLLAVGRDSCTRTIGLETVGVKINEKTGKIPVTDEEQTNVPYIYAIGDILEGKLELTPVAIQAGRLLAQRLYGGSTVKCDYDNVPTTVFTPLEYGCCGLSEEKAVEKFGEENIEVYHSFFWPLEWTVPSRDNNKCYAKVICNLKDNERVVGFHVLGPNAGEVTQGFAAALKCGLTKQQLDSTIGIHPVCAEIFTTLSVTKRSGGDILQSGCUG
# In short: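 Quantitative HTS in Tris-HCl buffer at pH 7.5 with EDTA and Tween-20, using rat TrxR1, 400 uM NADPH and 400 uM selenite (final). A fall in initial NADPH fluorescence relative to background marked substrate behaviour.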
# [8] = target: Thioredoxin reductase 1, cytoplasmic (Rattus norvegicus) (UniProt O89049); assay: qHTS Assay for Inhibitors of Mammalian Selenoprotein Thioredoxin Reductase 1 (TrxR1) (AID 488773); settings: Potency: inhibition;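 also: drop in NADPH fluorescence over an 8 min run after selenite addition; series mostly up to about 57 µM; nearly all actives have a fitted effect of over 40% in size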
# In short: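 Steps: enzyme (90 nM) plus NADPH (400 uM final), 5 min at ~22 deg C; compound added, 15 min; selenite (400 uM final) added; fluorescence followed for 8 min. Concentration-response curves derived from the normalized delta values.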
# [9] = target: M-phase phosphoprotein 8 (Homo sapiens) (UniProt Q99549); assay: qHTS Validation Assay for Inhibitors for MPP8 Chromodomain Interactions with Methylated Histone Tails (AID 488949); also: nearly all actives have a fitted effect of over 55% in size; also: potency is read from the fitted curve at half-maximal effect
# Sequence of M-phase phosphoprotein 8 (Homo sapiens) (Q99549 whole entry, looked up): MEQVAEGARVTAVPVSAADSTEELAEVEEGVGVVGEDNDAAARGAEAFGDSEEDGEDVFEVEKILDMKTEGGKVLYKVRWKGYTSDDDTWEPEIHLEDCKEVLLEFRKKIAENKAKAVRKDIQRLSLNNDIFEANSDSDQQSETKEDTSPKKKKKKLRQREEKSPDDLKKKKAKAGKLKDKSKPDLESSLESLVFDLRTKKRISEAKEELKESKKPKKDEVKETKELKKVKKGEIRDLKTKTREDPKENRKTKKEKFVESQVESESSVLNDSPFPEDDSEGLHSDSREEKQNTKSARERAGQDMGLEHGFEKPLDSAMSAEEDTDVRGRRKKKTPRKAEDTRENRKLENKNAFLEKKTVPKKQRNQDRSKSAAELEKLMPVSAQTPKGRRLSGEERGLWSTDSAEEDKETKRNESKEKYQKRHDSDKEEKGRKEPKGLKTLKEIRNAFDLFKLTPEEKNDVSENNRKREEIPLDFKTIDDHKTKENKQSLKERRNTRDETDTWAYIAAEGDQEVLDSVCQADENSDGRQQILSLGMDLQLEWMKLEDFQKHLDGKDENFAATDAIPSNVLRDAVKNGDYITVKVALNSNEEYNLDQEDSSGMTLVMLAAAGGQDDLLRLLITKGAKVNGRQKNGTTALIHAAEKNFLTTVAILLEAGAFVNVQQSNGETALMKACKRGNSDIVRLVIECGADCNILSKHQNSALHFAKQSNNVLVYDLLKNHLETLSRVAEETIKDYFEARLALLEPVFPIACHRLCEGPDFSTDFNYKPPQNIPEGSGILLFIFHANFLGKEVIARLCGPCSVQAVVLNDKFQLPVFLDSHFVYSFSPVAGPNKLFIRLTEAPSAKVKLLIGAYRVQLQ
# In short: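 50 nM MPP8 + 50 nM b-H3K9me3 peptide, PBS pH 7.4/0.01% Tween-20, 30 min RT; + cpd 30 min RT; + AlphaScreen donor/Ni-chelate acceptor beads 10 ug/mL final, 30 min dark; luminescence read.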
# [10] = target: Chromobox protein homolog 1 (Homo sapiens) (UniProt P83916); assay: qHTS Validation Assay for Inhibitors of HP1-beta Chromodomain Interactions with Methylated Histone Tails (AID 488953); also: nearly all actives have a fitted effect of over 50% in size; also: potency is read from the fitted curve at half-maximal effect
# Sequence of Chromobox protein homolog 1 (Homo sapiens) (P83916 whole entry, looked up): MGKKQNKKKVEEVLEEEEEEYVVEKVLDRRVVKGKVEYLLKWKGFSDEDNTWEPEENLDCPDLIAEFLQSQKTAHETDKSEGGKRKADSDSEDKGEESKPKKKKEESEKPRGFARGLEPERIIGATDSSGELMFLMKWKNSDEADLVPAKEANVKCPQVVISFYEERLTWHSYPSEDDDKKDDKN
# In short: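 HP1-beta (50 nM) preformed 30 min with biotinylated H3(1-18)K9me3 peptide (50 nM) in PBS pH 7.4, 0.01% Tween-20. Compounds added for 30 min at room temperature. Complex disruption read by AlphaScreen with streptavidin donor/nickel chelate acceptor beads (10 ug/mL each).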
# [11] = target: Methanococcus maripaludis chaperonin (MmCpn) (UniProt Q6LX38); assay: High-Throughput Screening for Modulators of Cytosolic Chaperonin Activity: MmCpn Primary Screen (AID 488978);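 also: 50 nM MmCpn enzyme hydrolysing 30 µM ATP at 37 °C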
# Sequence of Methanococcus maripaludis chaperonin (MmCpn) (Q6LX38 1-543): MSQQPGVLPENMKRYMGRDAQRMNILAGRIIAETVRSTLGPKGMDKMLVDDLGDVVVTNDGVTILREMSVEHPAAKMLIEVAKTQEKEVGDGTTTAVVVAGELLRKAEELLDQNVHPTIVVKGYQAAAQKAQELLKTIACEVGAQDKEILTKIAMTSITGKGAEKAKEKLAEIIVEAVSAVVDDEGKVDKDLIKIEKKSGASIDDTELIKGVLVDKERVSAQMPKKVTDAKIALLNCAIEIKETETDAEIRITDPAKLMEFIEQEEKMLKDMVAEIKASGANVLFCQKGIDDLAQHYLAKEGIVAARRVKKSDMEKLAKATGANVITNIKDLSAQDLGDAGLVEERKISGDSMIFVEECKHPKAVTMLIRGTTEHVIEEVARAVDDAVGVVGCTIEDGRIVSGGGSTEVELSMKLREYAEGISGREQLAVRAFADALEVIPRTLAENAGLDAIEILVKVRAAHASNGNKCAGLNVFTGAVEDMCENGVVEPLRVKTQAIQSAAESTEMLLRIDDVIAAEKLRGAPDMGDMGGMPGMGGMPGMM
# In short: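 Steps: chaperonin 50 nM final; add compound, 5 min RT; start with ATP, 30 uM final; hold 10 min at 37C; add ADP Transcreener HTRF reagent, 5 min; read ex 320, em 590 and 665 nm.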
# [12] = target: Transient receptor potential cation channel subfamily V member 1 (Homo sapiens) (UniProt Q8NER1); assay: HTS Assay for Compounds that Act as Enhancers of the Vanilloid Receptor 1 (AID 488979)
# Sequence of Transient receptor potential cation channel subfamily V member 1 (Homo sapiens) (Q8NER1 whole entry, looked up): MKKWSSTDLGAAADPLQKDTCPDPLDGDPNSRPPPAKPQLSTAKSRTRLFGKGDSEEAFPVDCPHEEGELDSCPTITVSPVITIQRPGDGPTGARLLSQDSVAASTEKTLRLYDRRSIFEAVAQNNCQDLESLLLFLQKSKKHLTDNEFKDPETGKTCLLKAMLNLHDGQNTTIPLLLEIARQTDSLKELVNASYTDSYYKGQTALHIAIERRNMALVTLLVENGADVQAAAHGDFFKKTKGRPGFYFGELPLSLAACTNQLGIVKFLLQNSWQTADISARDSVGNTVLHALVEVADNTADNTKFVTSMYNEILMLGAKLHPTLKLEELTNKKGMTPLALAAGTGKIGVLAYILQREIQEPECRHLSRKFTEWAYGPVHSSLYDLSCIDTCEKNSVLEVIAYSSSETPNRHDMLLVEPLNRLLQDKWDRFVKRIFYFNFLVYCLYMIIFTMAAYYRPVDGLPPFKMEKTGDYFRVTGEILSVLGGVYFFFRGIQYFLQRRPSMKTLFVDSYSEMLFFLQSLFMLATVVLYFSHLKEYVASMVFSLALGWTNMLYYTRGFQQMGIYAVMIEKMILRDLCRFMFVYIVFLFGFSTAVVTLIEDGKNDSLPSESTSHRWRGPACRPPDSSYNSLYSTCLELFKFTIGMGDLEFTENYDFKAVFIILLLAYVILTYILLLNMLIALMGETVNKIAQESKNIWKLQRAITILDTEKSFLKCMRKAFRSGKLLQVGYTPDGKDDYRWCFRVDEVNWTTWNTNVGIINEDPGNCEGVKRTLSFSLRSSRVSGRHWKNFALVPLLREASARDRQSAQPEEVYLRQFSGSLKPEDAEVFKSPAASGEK
# In short: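 TRPV1 cells loaded with Fluo-8 calcium dye; compound added and Ca2+ signal (ex 480/em 520 nm) followed 3 min, then capsaicin at EC20 added and read 2 more min to detect enhancement.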
# [13] = target: Thyrotropin receptor (Homo sapiens) (UniProt P16473); assay: qHTS Assay for Antagonists of the Thyroid Stimulating Hormone Receptor (AID 488980); also: series mostly up to about 58 µM
# Sequence of Thyrotropin receptor (Homo sapiens) (P16473 whole entry, looked up): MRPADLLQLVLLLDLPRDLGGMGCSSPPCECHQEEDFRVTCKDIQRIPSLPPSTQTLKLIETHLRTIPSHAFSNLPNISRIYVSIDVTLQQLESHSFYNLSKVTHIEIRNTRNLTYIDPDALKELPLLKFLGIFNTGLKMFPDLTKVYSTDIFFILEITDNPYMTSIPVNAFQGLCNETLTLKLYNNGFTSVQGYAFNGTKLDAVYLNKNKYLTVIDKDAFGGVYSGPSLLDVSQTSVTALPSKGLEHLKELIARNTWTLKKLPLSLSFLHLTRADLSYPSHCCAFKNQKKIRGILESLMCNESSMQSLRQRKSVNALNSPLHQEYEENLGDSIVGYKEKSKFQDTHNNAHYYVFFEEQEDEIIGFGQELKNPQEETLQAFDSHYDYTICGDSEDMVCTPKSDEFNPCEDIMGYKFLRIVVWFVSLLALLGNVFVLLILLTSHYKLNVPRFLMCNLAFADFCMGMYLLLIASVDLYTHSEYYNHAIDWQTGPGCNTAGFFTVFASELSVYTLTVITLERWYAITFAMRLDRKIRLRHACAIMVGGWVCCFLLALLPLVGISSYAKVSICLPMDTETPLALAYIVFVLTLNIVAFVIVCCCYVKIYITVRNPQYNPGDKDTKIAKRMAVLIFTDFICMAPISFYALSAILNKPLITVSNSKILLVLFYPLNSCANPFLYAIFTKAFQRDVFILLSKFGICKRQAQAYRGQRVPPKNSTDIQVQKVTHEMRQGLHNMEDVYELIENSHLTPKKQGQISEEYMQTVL
# In short: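 Readout is cAMP by HTRF competition between cellular cAMP and cAMP-d2 for a cryptate-labelled antibody. Antagonism was assessed in TSHR-transfected HEK293 cells stimulated with 4 nM TSH (EC80, final) in the presence of RO 20-1724.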
# [14] = target: D(1A) dopamine receptor (Homo sapiens) (UniProt P21728); assay: HTS Assay for Allosteric Agonists of the Human D1 Dopamine Receptor: Primary Screen for Agonists (AID 488981)
# Sequence of D(1A) dopamine receptor (Homo sapiens) (P21728 whole entry, looked up): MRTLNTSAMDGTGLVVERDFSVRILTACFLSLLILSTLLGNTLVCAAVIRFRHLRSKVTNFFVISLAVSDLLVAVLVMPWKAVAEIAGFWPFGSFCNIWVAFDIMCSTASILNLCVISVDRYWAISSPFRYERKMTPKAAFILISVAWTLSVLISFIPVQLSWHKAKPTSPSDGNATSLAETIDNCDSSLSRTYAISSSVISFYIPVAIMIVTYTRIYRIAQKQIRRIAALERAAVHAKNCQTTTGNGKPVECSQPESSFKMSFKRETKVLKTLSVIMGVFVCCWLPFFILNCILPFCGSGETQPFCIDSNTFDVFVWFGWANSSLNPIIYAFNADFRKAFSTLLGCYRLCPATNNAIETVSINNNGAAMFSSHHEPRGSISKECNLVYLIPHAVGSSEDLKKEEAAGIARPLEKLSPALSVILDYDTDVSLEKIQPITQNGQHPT
# In short: (§1)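 Tetracycline-induced HEK293 Trex D1 cells with forced coupling to calcium, loaded with no-wash calcium dye; kinetic fluorescence read 180 s after compound addition for agonism, then a further 180 s after an EC20 dopamine challenge for potentiation.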
# [15] = target: D(1A) dopamine receptor (Homo sapiens) (UniProt P21728); assay: HTS Assay for Allosteric Agonists of the Human D1 Dopamine Receptor: Primary Screen for Potentiators (AID 488982)
# In short: as §1
# [16] = Validation screen for small molecules that induce genotoxicity in human embryonic kidney (HEK293T) cells expressing luciferase-tagged ELG1 (AID 493106)
# In short: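 HEK293T cells expressing luciferase-tagged ELG1, 2,000 cells/well, exposed to compound 16 hr at 37 °C, 5% CO2. Luciferase read after ONE-Glo, 30 min at room temperature; increased signal indicates genetic stress.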
# [17] = Nrf2 qHTS screen for inhibitors: Validation (AID 493153; active = well fitted inhibition curve with a large enough effect in the main read-out, with a control signal flat, not every such curve was filed as active); settings: Potency: luciferase luminescence; viability change: measured here: cytotoxicity max response
# In short: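 A549 cells carrying ARE-firefly luciferase reporter, 5000 cells/well in 5% FBS OPTI-MEM, treated with compound over a concentration series for 18-24 h at 37 C. Luciferase luminescence gave Nrf2 activity; CellTiter-Fluor fluorescence gave viability.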
# [18] = qHTS for Inhibitors of Cell Surface uPA Generation: Validation Assay (AID 493164)
# In short: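 RAW 264.7 cells (4000/well) were plated overnight, then exposed for 18 h at 37 C, 5% CO2 to compounds in a 7-point 1:5 titration (2.45 nM–38.3 uM final). Intracellular ATP was read by ATP-Lite luminescence.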
# [19] = target: ATP-dependent 6-phosphofructokinase (Trypanosoma brucei brucei) (UniProt O15648); assay: qHTS Validation Assay to Find Inhibitors of T. brucei phosphofructokinase (AID 485368)
# In short: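 Activity was normalized between 1x (1.25 nM) PFK wells as no inhibition and enzyme-free wells as full inhibition, from luminescence after ADP-Glo detection of ADP made from 0.5 mM F6P and 0.1 mM ATP over 45 min.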
# [20] = target: Thyrotropin-releasing hormone receptor (Homo sapiens) (UniProt P34981); assay: qHTS for Small Molecule Agonists and Allosteric Enhancers of Human TRH Receptor: Validation Screen for Agonists (AID 493127;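 active = calcium activation more than 3 SD above the typical response in the agonist read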); settings: TRH receptor agonist cell assay; at 2 µM; stronger effect = higher value
# Sequence of Thyrotropin-releasing hormone receptor (Homo sapiens) (P34981 whole entry, looked up): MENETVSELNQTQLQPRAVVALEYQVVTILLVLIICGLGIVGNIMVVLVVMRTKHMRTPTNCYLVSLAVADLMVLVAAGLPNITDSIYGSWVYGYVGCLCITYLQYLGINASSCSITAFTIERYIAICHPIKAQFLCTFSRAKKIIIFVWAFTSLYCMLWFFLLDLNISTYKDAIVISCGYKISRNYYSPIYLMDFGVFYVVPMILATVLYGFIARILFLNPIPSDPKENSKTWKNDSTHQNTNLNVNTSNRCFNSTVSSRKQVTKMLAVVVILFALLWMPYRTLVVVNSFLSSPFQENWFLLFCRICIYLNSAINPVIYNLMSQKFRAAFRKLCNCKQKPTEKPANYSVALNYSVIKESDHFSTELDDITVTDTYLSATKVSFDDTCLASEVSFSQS
# In short: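 TRHR cells loaded with fluo-8 calcium dye; FDSS kinetic fluorescence (Ex 480/Em 530) read at 1 s/cycle after 23 nL compound addition. Agonist-mode calcium response recorded before the 10 nM TRH (EC20) addition.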
smiles,measurement,setting,value
Nc1ccc2cc3ccc(N)cc3nc2c1,outcome,[1],inactive
C[N+](C)(C)CCO,outcome,[2],inactive
same,outcome,[3],inactive
same,outcome,[4],inactive
same,Potency,[5],inactive
same,Potency,[6],inactive
same,outcome,[7],inactive
same,Potency,[8],inactive
same,Potency,[9],inactive
same,Potency,[10],inactive
same,outcome,[11],inactive
same,outcome,[12],inactive
same,outcome,[13],inactive
same,outcome,[14],inactive
same,outcome,[15],inactive
same,outcome,[16],inactive
same,Potency,[17],inactive
same,viability change,[17],-3.89%
same,outcome,[18],inactive
O=[N+]([O-])c1ccc(O)c2ncccc12,outcome,[1],inactive
Nc1c2ccccc2nc2ccccc12,outcome,[1],inactive
N[C@@H](Cn1ccc(=O)c(O)c1)C(=O)O,outcome,[2],inactive
same,outcome,[3],inactive
same,outcome,[4],inactive
same,outcome,[7],inactive
same,Potency,[8],inactive
same,Potency,[9],inactive
same,Potency,[10],inactive
same,outcome,[11],inactive
same,outcome,[14],inactive
same,outcome,[15],inactive
same,outcome,[16],inactive
same,outcome,[18],inactive
Clc1ccc2c(c1)N=C(N1CCNCC1)c1ccccc1N2,outcome,[2],inactive
same,outcome,[4],inactive
same,Potency,[19],inactive
same,outcome,[7],inactive
same,Potency,[9],inactive
same,Potency,[10],inactive
same,outcome,[11],inactive
same,outcome,[16],inactive
same,Potency,[17],inactive
same,viability change,[17],1.81%
same,outcome,[18],inactive
Cc1nn(-c2ccccc2)c(C)c1/C=N/N1CCN(Cc2ccccc2)CC1,outcome,[2],inactive
same,outcome,[4],inactive
same,Potency,[19],inactive
same,outcome,[7],inactive
same,Potency,[8],inactive
same,Potency,[10],39.8 µM (active)
same,outcome,[11],inactive
same,outcome,[14],inactive
same,outcome,[15],inactive
same,outcome,[16],inactive
same,Potency,[17],inactive
same,viability change,[17],-3.49%
same,outcome,[18],inactive
Nc1ncnc2nc[nH]c12,outcome,[1],inactive
COc1ccccc1N1CCN(CCN2C(=O)CC3(CCCC3)CC2=O)CC1,outcome,[2],inactive
same,outcome,[3],inactive
same,outcome,[4],inactive
same,Potency,[19],inactive
same,Potency,[6],inactive
same,outcome,[7],inactive
same,Potency,[8],inactive
same,Potency,[9],inactive
same,Potency,[10],inactive
same,outcome,[11],inactive
same,outcome,[12],inactive
same,outcome,[13],inactive
same,outcome,[14],inactive
same,outcome,[15],inactive
same,outcome,[16],inactive
same,activation,[20],2.31% (inactive)
same,Potency,[17],inactive
same,viability change,[17],9.42%
same,outcome,[18],inactive
COc1cccc2c1[C@@H]1CN(CCCCn3c(=O)[nH]c4c(sc5ncc(-c6ccccc6)nc54)c3=O)C[C@@H]1CO2,outcome,[2],inactive
same,outcome,[4],inactive
same,outcome,[7],inactive
same,Potency,[8],inactive
same,Potency,[9],20 µM (active)
same,Potency,[10],22.4 µM (active)
same,outcome,[11],inactive
same,outcome,[12],inactive
same,outcome,[13],inactive
same,outcome,[14],inactive
same,outcome,[15],inactive
same,outcome,[16],inactive
same,activation,[20],0.5% (inactive)
same,outcome,[18],inactive
O=C(Nc1ccc(Cl)cc1)Nc1ccc(Cl)c(Cl)c1,outcome,[1],inactive
CCCCCCCCCCCCCCCC[n+]1ccccc1,outcome,[1],inactive
O=S(=O)(O)c1ccc2nc(-c3ccccc3)[nH]c2c1,outcome,[1],inactive
CN1CCC(Nc2ncc3ncnc(Nc4ccc(F)c(Cl)c4)c3n2)CC1,outcome,[1],inactive
C[C@]12CCC(=O)C=C1CC[C@@H]1[C@@H]2[C@@H](O)C[C@@]2(C)[C@H]1CC[C@]2(O)C(=O)COC(=O)CCC(=O)O,Potency,[5],inactive
same,Potency,[6],inactive
same,Potency,[9],inactive
same,outcome,[12],inactive
same,outcome,[13],inactive
same,activation,[20],-0.0625% (inactive)
O=C1NC(c2cccc([N+](=O)[O-])c2)=CCN1c1ccccc1O,outcome,[2],inactive
same,outcome,[3],inactive
same,outcome,[4],inactive
same,Potency,[6],inactive
same,outcome,[7],inactive
same,Potency,[8],inactive
same,Potency,[9],inactive
same,Potency,[10],inactive
same,outcome,[11],inactive
same,outcome,[12],inactive
same,outcome,[13],inactive
same,outcome,[14],inactive
same,outcome,[15],inactive
same,outcome,[16],inactive
same,activation,[20],1.25% (inactive)
same,Potency,[17],inactive
same,viability change,[17],-1.13%
same,outcome,[18],inactive
Brc1ccc([C@H]2CN3CCSC3=N2)cc1,outcome,[2],inactive
same,outcome,[3],inactive
same,outcome,[4],inactive
same,Potency,[19],inactive
same,Potency,[5],inactive
same,Potency,[6],inactive
same,outcome,[7],inactive
same,Potency,[8],inactive
same,Potency,[9],inactive
same,outcome,[11],inactive
same,outcome,[12],inactive
same,outcome,[13],inactive
same,outcome,[14],inactive
same,outcome,[15],inactive
same,outcome,[16],inactive
same,activation,[20],-2.94% (inactive)
same,Potency,[17],inactive
same,viability change,[17],-0.405%
same,outcome,[18],inactive
